CDK5 p35 inh – inhibitors of human CDK5/p35 kinase, primary screen, biochemical, single concentration. hit rate 0.01% among 330,000. Cyclin-dependent kinase 5 (Homo sapiens) + Cyclin-dependent kinase 5 activator 1 (Homo …. inhibition, % at 10 µM. Recombinant CDK5/p35, ADP-Glo luminescence, 60 min;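 active means highest replicate inhibition of at least 50% and at least 75% of replicates reaching 50%; inconclusive means only one of the two criteria met; inactive means both criteria failed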
SIRT5 block – SIRT5 desuccinylase inhibitors, primary screen, biochemical, fluorescence imaging, single point, set 5 | Purified SirT5, succinyl-peptide AMC, trypsin-coupled fluorescence | inhibition, % at 15 µM | hit rate 1.1% among 330,000 | AID 652115, 2013; in the data active means inhibition above about 15%; inconclusive means no clear call, values can overlap the other calls
Target sequence (Q9NXA8 whole entry, looked up): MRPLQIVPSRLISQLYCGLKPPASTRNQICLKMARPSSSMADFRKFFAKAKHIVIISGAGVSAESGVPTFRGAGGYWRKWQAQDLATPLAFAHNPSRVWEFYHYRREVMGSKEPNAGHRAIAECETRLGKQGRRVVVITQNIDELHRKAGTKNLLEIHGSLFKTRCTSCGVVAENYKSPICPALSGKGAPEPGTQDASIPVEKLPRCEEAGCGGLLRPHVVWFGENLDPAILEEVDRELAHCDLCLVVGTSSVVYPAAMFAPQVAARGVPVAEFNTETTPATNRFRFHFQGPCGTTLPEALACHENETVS
dFosB activator – activators of delta FosB homodimer, primary screen, biochemical, fluorescence polarization, TAMRA-CDK5 oligo, single point. Protein FosB (Mus musculus), P13346. purified delta FosB; percent of positive-control signal above neutral wells. activation, % at 25 µM. hit rate 0.99% among 340,000. AID 493131, 2011;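 active means mean activation above about 17%, with every replicate also reaching it, limit read from the data, passing the limit was not always enough; inconclusive means only one of the two conditions met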
Target sequence (P13346 whole entry, looked up): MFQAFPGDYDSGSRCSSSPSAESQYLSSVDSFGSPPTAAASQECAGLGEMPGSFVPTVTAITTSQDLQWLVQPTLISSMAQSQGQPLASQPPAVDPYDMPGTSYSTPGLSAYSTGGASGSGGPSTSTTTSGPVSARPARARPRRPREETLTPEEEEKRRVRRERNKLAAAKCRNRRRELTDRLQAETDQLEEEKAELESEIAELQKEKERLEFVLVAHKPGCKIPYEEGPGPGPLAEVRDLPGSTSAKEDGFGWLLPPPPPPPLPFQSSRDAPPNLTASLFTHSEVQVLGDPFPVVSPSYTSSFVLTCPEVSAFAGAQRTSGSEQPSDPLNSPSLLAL
FGF22 binding – binders of human FGF22 protein, primary screen, FGF22 synaptogenesis inhibitor project, biophysical, thermal shift, single point | Fibroblast growth factor 22 (Homo sapiens), Q9HCT0 | recombinant FGF22 thermal shift, SYPRO orange fluorescence; percent of sucrose octasulfate shift, DMSO zero | hit rate 1.5% among 340,000 | activity (Tm shift, normalised), % at 9.99 µM;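 active means mean Tm shift, scaled 0 neutral to 100 positive control, at about 1.3% or above, every replicate too, limit read from the data; inconclusive means no clear call, values can overlap the other calls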
PvdQ acylase – P. aeruginosa PvdQ acylase inhibitors, primary screen, biochemical, fluorescence, plate reader and imaging, single point; PvdQ acylase [Pseudomonas aeruginosa LESB58]; purified PvdQ acylase; inhibition, % at 10 µM; hit rate 0.063% among 340,000; in the data active means inhibition above about 30%, passing the limit was not always enough; inconclusive means no clear call, values can overlap the other calls
PglD DTNB – C. jejuni PglD acetyltransferase inhibitors, primary screen, biochemical, DTNB colorimetric, single point; UDP-N-acetylbacillosamine N-acetyltransferase PglD (Campylobacter jejuni); hit rate 0.098% among 360,000; purified PglD enzyme, DTNB colorimetric CoA detection; inhibition, % at 12.5 µM; in the data active means inhibition above about 16%, passing the limit was not always enough; inconclusive means no clear call, values can overlap the other calls
A number is an active result; i = inactive; ? = inconclusive; nt = no result shown. Compounds with a hit are over-represented: about 2.8% of the library has one in this group of screens.

SMILES | CDK5 p35 inh | SIRT5 block | dFosB activator | FGF22 binding | PvdQ acylase | PglD DTNB
COc1cccc(CN2CC(C(=O)N(C)CC3CCOCC3)CCC2=O)c1 (configuration not stated) | i | 19 | i | i | i | i
COc1ccc(CN(C)C[C@H]2Oc3c(NC(=O)NC(C)C)cccc3C(=O)N([C@@H](C)CO)C[C@H]2C)cc1 | nt | i | nt | i | nt | 16.3
Cn1ccnc1Sc1ccccc1[N+](=O)[O-] | i | i | i | 43 | i | nt
O=C1CN(S(=O)(=O)Cc2ccccc2)C[C@H]2[C@H](c3ccc(C#Cc4cccc(F)c4)cc3)[C@@H](CO)N12 | nt | i | nt | nt | nt | nt
CO[C@@H]1CN(C)C(=O)c2ccc(NC(=O)c3ccc4c(c3)OCO4)cc2OC[C@H](C)N(CCC(F)(F)F)C[C@H]1C | nt | 16 | nt | i | nt | i
C/C=C/c1ccc([C@@H]2[C@H](CO)N(C(=O)c3cnccn3)C23CN(C(=O)C2CC2)C3)cc1 | nt | i | nt | nt | nt | nt
CN(C)S(=O)(=O)c1ccc2c(c1)nc(CCC(=O)NCC(=O)Nc1ccc(F)c(F)c1F)n2C | nt | nt | nt | 44 | nt | i
O=C(Nc1ccnn1C1CCN(C2CCCC2)CC1)c1ccccc1Cl | i | 27.5 | i | i | i | i
CO[C@H]1CN(C)C(=O)c2ccc(NS(=O)(=O)CC(F)(F)F)cc2OC[C@H](C)N(C)C[C@H]1C | nt | i | nt | i | nt | i
O=C(Nc1ccc([N+](=O)[O-])cc1)c1ccccc1F | i | i | i | i | i | i
NS(=O)(=O)c1ccc(F)c(C(=O)O)c1 | i | 19 | i | i | i | i
O=C(NCCC1=CCCCC1)c1cc(S(=O)(=O)N2CCOCC2)ccc1Cl | i | i | i | i | i | nt
COc1ccc(-c2ccc(C(=O)O)c(=O)[nH]2)cc1 | i | i | i | 44 | i | nt
Cc1ccc(S(=O)(=O)N(C)C[C@@H]2OCCCC[C@H](C)Oc3ccc(NS(=O)(=O)c4ccc(Cl)cc4)cc3C(=O)N([C@@H](C)CO)C[C@H]2C)cc1 | nt | 22 | nt | i | nt | i
O=C(CCN1C(=O)/C(=C/c2ccccc2Cl)SC1=S)NNC(=O)c1ccccc1O | i | i | 37 | i | i | i
NCC1C2CCC(O2)C1CO (configuration not stated) | nt | nt | nt | 44.6 | nt | nt
CO[C@H]1CN(C)C(=O)c2ccc(NS(=O)(=O)c3cccc(F)c3)cc2OC[C@H](C)N(C(=O)Cc2cccnc2)C[C@@H]1C | nt | i | nt | i | nt | nt
COc1ccc(S(=O)(=O)Nc2ccc3c(c2)C(=O)N([C@H](C)CO)C[C@@H](C)[C@@H](CN(C)Cc2ccc(C(F)(F)F)cc2)OCCCC[C@@H](C)O3)cc1 | nt | 15.3 | nt | i | nt | i
O=C(CN1CCN(Cc2ccccc2)CC1)Nc1cccc(S(=O)(=O)N2CCCCCC2)c1 | i | i | i | 43 | i | nt
COc1ccc2cc(C(=O)Nc3ccc(O)cc3)sc(=O)c2c1OC | nt | i | i | i | i | nt
O=C(C[C@H]1CC[C@H]2[C@@H](COC[C@H](O)CN2Cc2cc(F)ccc2F)O1)N[C@H]1CCN(Cc2ccccc2)C1 | nt | i | nt | i | nt | i
CCN(CC)CCN(C(=O)c1ccc2c(c1)CCCC2)c1nc2ccc(C)cc2s1 | i | i | i | i | i | i
N#C[C@@H]1[C@H](c2ccccc2-c2cccc(F)c2)[C@H](CO)N1C(=O)c1cccnc1 | nt | i | nt | nt | nt | nt
C[n+]1ccc(/C=C/c2c[nH]c3ccc(F)cc23)cc1 | i | 25.8 | i | i | i | i
CN(CC(=O)NC1CCN(Cc2ccccc2)CC1)S(=O)(=O)c1ccc2c(c1)c(=O)n(C)c(=O)n2C | i | i | i | 43 | i | nt
SMILES | CDK5 p35 inh | SIRT5 block | dFosB activator | FGF22 binding | PvdQ acylase | PglD DTNB
C[C@H](CO)N1C[C@H](C)[C@H](CN(C)C)Oc2ccc(NS(=O)(=O)c3cccs3)cc2C1=O | nt | i | nt | i | nt | i
N#Cc1cccc(NC(=O)CSc2nnc(-c3n[nH]c4ccccc34)o2)c1 | i | i | ? | 1.9 | i | nt
N/C(=N\N=Cc1ccc2c(c1)OCO2)NN=Cc1ccc2c(c1)OCO2 | i | i | 42 | i | i | i
CNC[C@@H]1Oc2ccc(NS(=O)(=O)c3cccs3)cc2C(=O)N([C@H](C)CO)C[C@@H]1C | nt | i | nt | i | nt | i
C/C=C/c1ccc([C@H]2[C@@H](CO)N(C(C)=O)[C@H]2CN(CC(C)C)C(C)=O)cc1 | nt | nt | nt | nt | nt | i
N#C[C@H]1[C@@H](c2ccccc2-c2ccc(F)cc2)[C@@H](CO)N1C(=O)Cc1ccccc1 | nt | i | nt | i | nt | nt
C[C@@H](NC(=O)C[C@@H]1C[C@@H]2c3cc(NC(=O)c4ccc5c(c4)OCO5)ccc3O[C@@H]2[C@H](CO)O1)c1ccccc1 | nt | 15 | nt | i | nt | i
O=C(Nc1ccc(Cl)cc1)N1C[C@@H]2[C@H](c3ccccc31)[C@H](CO)N2CC1CCCC1 | nt | i | nt | i | nt | i
CCN(CC)C(=O)[C@H]1CC(CC(=O)NCCc2ccccn2)C(=O)N2CCc3c([nH]c4ccccc34)[C@]12C (some centres not stated) | i | nt | i | 43 | i | i
COc1ccc(CN(C)C[C@@H]2Oc3ccc(NC(=O)C4CCCCC4)cc3CC(=O)N([C@H](C)CO)C[C@H]2C)cc1 | nt | i | nt | i | nt | i
CN(C)CCCNC(=O)C[C@H]1C=C[C@H](NS(=O)(=O)c2ccc(F)cc2)[C@H](CO)O1 | nt | i | nt | i | nt | i
O=C(Nc1ccc(S(=O)(=O)N2CCCC2)cc1)N1c2ccccc2Sc2ccccc21 | i | i | i | 2.3 | i | i
CC(C)C(=O)N1CCC1(C)C(=O)Nc1ccccc1OC(F)F (configuration not stated) | nt | i | nt | i | nt | i
NNC(=O)c1ccccc1-n1cccc1 | i | 22 | i | 43 | i | i
COc1ccc(NC(=O)c2cccs2)cc1 | i | nt | i | nt | i | i
Cc1cc(C)cc(N(C(=O)c2sc(C)nc2C)C(C(=O)NC(C)(C)C)c2ccncc2)c1 (configuration not stated) | i | i | i | 43 | i | i
O=C(CCC(=O)Nc1ccc(Br)cc1)N/N=C/c1ccccc1O | i | i | 29 | i | i | i
C=CCn1c(=O)c(C(C)=O)cn(N(C)c2ncc(C(F)(F)F)cc2Cl)c1=O | i | i | i | 43 | i | nt
O=c1cc(-c2ccccc2[N+](=O)[O-])oc2ccccc12 | i | i | i | 43.1 | i | nt
